Rows were chosen to be rich in hits. Some 13% of all compounds tested hit in one or more screens of this group.
A350 fluor = compounds fluorescent in Alexa 350 spectral region; Compound autofluorescence, 340/450 nm, Alexa 350 dye-equivalents; stronger effect = higher value; max dye-equivalent concentration, M; actives 11% (n = 59,000); AID 590; in the data active means max dye-equivalent concentration above about 10 nM; inconclusive means mostly about 1.1 nM to 9.6 nM
4MU fluor = compounds fluorescent in 4-MU spectral region; compound autofluorescence, 340/450 nm, 4-MU equivalents; stronger effect = higher value; max dye-equivalent concentration, M; actives 11% (n = 59,000); AID 589; in the data active means max dye-equivalent concentration above about 10 nM; inconclusive means mostly about 1.1 nM to 9.6 nM
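Compounds in 100 mM Tris, pH 8.0, incubated 15 min at room temperature, then fluorescence read at 340 nm excitation/450 nm emission. Signal converted to 4-MU dye-equivalent concentration using an on-plate six-point 4-MU standard curve.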
AID923 = qHTS Assay for Allosteric/Competitive Inhibitors of Caspase-1: Spectroscopic Profiling in AFC Spectral Region; Potency, µM (highest dose often 57.5 µM), for the others: at the highest dose fluorescence increase, actives largely listed as activators; actives 1.1% (n = 75,000); AID 923, 2007; compound fluorescence, AFC spectral region (405/520 nm); further: potency means the concentration at half of the fitted maximal effect; 0% is about no effect
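Compound autofluorescence profiled at 405 nm ex/520 nm em during kinetic caspase 1 run (50 nM enzyme, 5 uM Ac-WEHD-AFC, HEPES pH 7.5, 10 mM DTT). Titration up to 57 uM; baseline from regression intercept, normalized to AFC standard curve.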
HSD17B inhib = inhibitors of human HSD17B10 dehydrogenase; recombinant HSD17B10, NADH fluorescence kinetic; Potency, µM (doses to about 57.1 µM), for the others: top-dose activity change, negative = inhibition, most hits filed as inhibitors; actives 7.6% (n = 75,000); AID 893;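 further: the protocol describes HADH2 (HSD17B10) and not the HSD17B4 of the title; potency means the concentration at half of the fitted maximal effect; on the % scale 0 is the no-effect control and ±100 the full control effect; nearly all actives have a fitted effect of over 70% in size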
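20 nM HADH2, pH 9.0 Tris/Tween; cpd preinc 15 min RT; start w/ 1 mM NAD+ + 90 uM b-hydroxybutyryl-CoA; kinetic fluor ex360/em450 q30s x 4 min; delta last-first.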
HADH2 inh = inhibitors of human HADH2 dehydrogenase; Q99714; recombinant HADH2, NADH fluorescence, beta-hydroxybutyryl-CoA; Potency, µM (top dose mostly 57.1 µM), for the others: at the top dose activity change, negative = inhibition, most hits filed as inhibitors; actives 3.4% (n = 73,000); AID 886; further: potency means the concentration at half of the fitted maximal effect; on the % scale 0 is the no-effect control and ±100 the full control effect; nearly all actives have a fitted effect of over 60% in size
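Activity measured as NADH fluorescence gain (360/450 nm), taken as the change between first and last reads of a 4-min kinetic run. Conditions: pH 9.0 Tris buffer, 20 nM E. coli-expressed His-tagged enzyme, 1 mM NAD+, 90 uM beta-hydroxybutyryl-CoA; 15-min compound preincubation.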
GBA mod = human lysosomal glucosylceramidase modulation; P04062; purified enzyme, resorufin glucoside fluorescence (screen aimed at inhibitors), 20 min; Potency, µM; actives 1.1% (n = 48,000); AID 360; in the data active means potency below about 15 µM; inconclusive means mostly about 16 µM to 33 µM;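 further: potency means the concentration at half of the fitted maximal effect; the screen sought inhibitors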
Target sequence (P04062 whole entry, looked up): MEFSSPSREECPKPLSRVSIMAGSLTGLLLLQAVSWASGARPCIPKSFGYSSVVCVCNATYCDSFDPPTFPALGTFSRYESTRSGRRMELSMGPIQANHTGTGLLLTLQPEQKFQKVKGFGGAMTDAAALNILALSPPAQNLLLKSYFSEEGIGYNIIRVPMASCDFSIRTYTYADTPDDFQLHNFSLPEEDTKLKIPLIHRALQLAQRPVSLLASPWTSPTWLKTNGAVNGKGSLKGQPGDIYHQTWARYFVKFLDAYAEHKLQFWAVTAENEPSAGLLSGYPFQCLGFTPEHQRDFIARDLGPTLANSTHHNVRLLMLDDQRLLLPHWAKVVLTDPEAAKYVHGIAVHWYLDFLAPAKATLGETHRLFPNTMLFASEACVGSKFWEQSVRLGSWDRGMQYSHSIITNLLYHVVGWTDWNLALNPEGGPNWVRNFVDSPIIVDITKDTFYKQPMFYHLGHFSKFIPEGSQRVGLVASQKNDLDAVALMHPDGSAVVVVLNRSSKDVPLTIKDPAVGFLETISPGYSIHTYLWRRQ
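Wild-type enzyme at 0.2 nM final in 50mM citric acid/KH2PO4, 10mM sodium taurocholate, 0.01% tween-20, pH 5.9, with resorufin beta-D-glucopyranoside at 30 uM final. Compounds titrated, 20 min at RT, red fluorescence read; AC50 from titration.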
* hit, by the source's call; [ ] = remark or other dose. Unless noted, the call rests on the fitted dose curve; in most records, active means well fitted curve in the direction sought with a large enough effect; inconclusive means small, poorly fitted or top-dose-only effect, or another doubt; inactive means no such curve, though single readings can be large; an effect the other way counts as inactive or inconclusive.

Screening Cc1ccc(-c2nc(C#N)c(NCc3ccco3)o2)cc1 returned A350 fluor inconclusive, 4MU fluor inconclusive, AID923 -2%, HSD17B inhib 32µM*, HADH2 inh 32µM* and GBA mod >77.
Brc1ccc(C2=Nn3c(nnc3-c3n[nH]c4c3CCC4)SC2)cc1 was read as A350 fluor inactive, 4MU fluor inactive, AID923 0%, HSD17B inhib 2%, HADH2 inh 3% and GBA mod inconclusive.
For C[C@]12CCC(=O)C=C1CCC1C2C(=O)C[C@]2(C)C1CC[C@]2(O)C(=O)CO (stereo partly drawn) the results were AID923 0% and HSD17B inhib 13µM*.
Screening COc1ccc(-c2ccc(-c3noc(-c4ccccc4F)n3)c(OC)n2)cc1 returned A350 fluor 3e-08M*, 4MU fluor 3.6e-08M*, AID923 2%, HSD17B inhib 2µM*, HADH2 inh 13µM* and GBA mod >77.
Screening COc1ccc(C2C3=C(CC(c4ccco4)CC3=O)Nc3ccccc3N2C(C)=O)cc1 (stereo not drawn) returned AID923 -1%, HSD17B inhib -20% and HADH2 inh -17%.
For OCCN(CO)CO the results were A350 fluor inactive, 4MU fluor inactive, AID923 2%[11.5 µM], HSD17B inhib 5%[11.4 µM] and HADH2 inh -5%[11.4 µM].
CCOC(=O)c1oc2nc(C(C)C)c3c(c2c1N)CC(C)(C)OC3 was read as A350 fluor 8.3e-07M*, 4MU fluor 6e-07M*, AID923 0%, HSD17B inhib 16µM*, HADH2 inh 91% and GBA mod >77.
`C[C@H](N)C1CCC(C(=O)Nc2ccncc2)CC1` (stereo partly drawn) gave A350 fluor inconclusive, 4MU fluor inconclusive, AID923 0%, HSD17B inhib 3% and HADH2 inh -10%.
`C/C=C\C[C@@H](C)[C@@H](O)[C@H]1C(=O)N[C@@H](CC)C(=O)N(C)CC(=O)N(C)[C@@H](CC(C)C)C(=O)N[C@@H](C(C)C)C(=O)N(C)[C@@H](CC(C)C)C(=O)N[C@@H](C)C(=O)N[C@H](C)C(=O)N(C)[C@@H](CC(C)C)C(=O)N(C)[C@@H](CC(C)C)C(=O)N(C)[C@@H](C(C)C)C(=O)N1C` gave AID923 -3%, HSD17B inhib 27% and HADH2 inh 1%.
Cc1ccc(OCc2nc(C#N)c(NCc3ccco3)o2)cc1 was read as A350 fluor inactive, 4MU fluor inactive, AID923 0%, HSD17B inhib -22%, HADH2 inh -18% and GBA mod >77.
Screening COc1ccc(OC)c(N/C=C2/CCCCC2=O)c1 returned A350 fluor inconclusive, 4MU fluor inconclusive, AID923 0%, HSD17B inhib -26%, HADH2 inh -18% and GBA mod >77.
Screening COc1ccc2c(C(F)(F)F)cc(=O)oc2c1C returned A350 fluor 2.7e-07M*, 4MU fluor 2.2e-07M*, AID923 1%, HSD17B inhib 25µM*, HADH2 inh inconclusive and GBA mod >77.
Screening C[C@]12CCC(=O)C=C1CC[C@@H]1[C@@H]2CC[C@@]2(C)[C@H]1CC[C@]2(O)C(=O)CO returned A350 fluor inactive, 4MU fluor inactive, AID923 -1%, HSD17B inhib 25µM* and HADH2 inh -3%.
CCOC(=O)c1[nH]c2ccc(OC)cc2c1NC(=O)C(C)N1CCC2(CC1)OCCO2 (stereo not drawn) was read as A350 fluor 2e-07M*, 4MU fluor 1.5e-07M*, AID923 0%, HSD17B inhib 25µM*, HADH2 inh inconclusive and GBA mod >77.
Cc1nc2oc(C(=O)c3ccccc3)c(N)c2c2c1COC(C)(C)C2 was read as A350 fluor inconclusive, 4MU fluor inconclusive, AID923 3%, HSD17B inhib 3%, HADH2 inh 3% and GBA mod >77.
For C#CCCCO/N=C1/C[C@@H](O)[C@@H](O)[C@@H]2[C@H]3C(=O)N(c4ccc(F)cc4F)C(=O)[C@@H]3CC[C@@H]12 the results were AID923 0%[11.5 µM], HSD17B inhib 2%[11.4 µM] and HADH2 inh -4%[11.4 µM].
O=C(O)c1cc(-c2ccc3c(c2)OCO3)nc2ccccc12 was read as A350 fluor inconclusive, 4MU fluor inconclusive, AID923 0%, HSD17B inhib -1%, HADH2 inh -14% and GBA mod >77.
`CCOc1nc(-c2ccccc2)ccc1-c1noc(-c2ccc(OC)c(OC)c2)n1` gave A350 fluor inconclusive, 4MU fluor inconclusive, AID923 0%, HSD17B inhib inconclusive, HADH2 inh 92% and GBA mod >77.
COCCn1c(=O)c(CCc2ccccc2)nc2cnc(OCc3ccccc3)nc21 was read as A350 fluor inactive, 4MU fluor inactive, AID923 5%, HSD17B inhib 10% and HADH2 inh -9%.
`CCOC(=O)/C(C#N)=C1/C=CN(C)C(C)=N1` gave AID923 2%, HSD17B inhib -13% and HADH2 inh -16%.
Screening Cn1cnc([N+](=O)[O-])c1SCC(=O)O returned A350 fluor inactive, 4MU fluor inactive, AID923 0%[11.5 µM], HSD17B inhib 3%[11.4 µM] and HADH2 inh -2%[11.4 µM].
For CC(C)(C)OC(=O)N1CCC[C@H]1c1nnc(SCc2c(F)cccc2Cl)o1 the results were A350 fluor 1.1e-08M*, 4MU fluor inconclusive, AID923 1%, HSD17B inhib -5%, HADH2 inh -9% and GBA mod >77.
`Cc1ccc(-n2c(C)cc(C)c(C#N)c2=O)cc1Cl` gave A350 fluor 2.8e-08M*, 4MU fluor 4.7e-08M*, AID923 1%, HSD17B inhib -19%, HADH2 inh inconclusive and GBA mod >77.
Screening COC(=O)CCC(=O)c1oc2ccc(Br)cc2c1N returned A350 fluor inconclusive, 4MU fluor 1.8e-08M*, AID923 1%, HSD17B inhib 20µM*, HADH2 inh 12% and GBA mod >77.
